{"source": "PubChem BioAssay AID652048", "about": "(National Center for Advancing Translational Sciences (NCATS), 2013)", "note": "Where “and” joins values, the source holds several entries; their conditions need not be identical. Equal values may be shown once. Screen size: about 410,000 compounds; about 2,400 (0.59%) were called active. Rule as the data show it: active = max activation above about 30%; inactive = the rest. The sample as a whole holds a higher share of actives than the screen did."}
{"molecular_target": "D(3) dopamine receptor (Homo sapiens) (UniProt P35462)", "sequence (P35462 whole entry, looked up)": "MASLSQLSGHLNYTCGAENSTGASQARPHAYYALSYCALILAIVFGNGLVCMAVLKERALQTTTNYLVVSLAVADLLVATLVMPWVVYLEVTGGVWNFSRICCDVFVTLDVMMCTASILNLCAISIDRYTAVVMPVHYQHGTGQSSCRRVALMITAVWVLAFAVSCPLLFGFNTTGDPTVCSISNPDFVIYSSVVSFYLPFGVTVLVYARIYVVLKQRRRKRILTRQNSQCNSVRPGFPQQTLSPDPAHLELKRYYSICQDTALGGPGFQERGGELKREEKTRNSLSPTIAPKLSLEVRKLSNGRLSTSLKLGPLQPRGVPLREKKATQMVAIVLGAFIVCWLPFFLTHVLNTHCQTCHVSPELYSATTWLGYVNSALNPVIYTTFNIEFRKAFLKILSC", "test": "qHTS of D3 Dopamine Receptor Agonist: qHTS; also: 0% is about no effect", "details": "D3R DiscoveRx beta-arrestin cells, luminescence, 90 min; hits give high values", "description": "D3 DARs represent a very important target for the treatment of several neuropsychiatric disorders. Indeed, one of the most promising therapeutic applications for the D3 DAR is in the area of addiction and related disorders. […] These findings have been observed with a number of addictive substances including cocaine, amphetamine, nicotine, and alcohol. […] Antagonism of the D3 DAR may also be therapeutic in the treatment of schizophrenia or psychosis. […] Since the D3 DAR is expressed in areas of the CNS associated with the control of mood and emotion, it has been hypothesized that selective antagonism of the D3 DAR may be effective in treating psychosis without inducing the motor side effects typically seen with D2 DAR antagonists.\nThis part of the project aims to discover novel agonist.\nNIH Chemical Genomics Center [NCGC]\nNIH Molecular Libraries Probe Centers Network [MLPCN]\nAssay Submitter (PI): David Sibley, NINDS\nFreshly passaged cells are plated in 1536 well white, solid bottom plates at a density of 1500 cells/well in 3microl of complete media. After an overnight incubation at 37 degrees C in 5% CO2, cells are loaded with 23nl of test compound from the compound library (as well as dopamine controls) using a 1536 pintool and incubated at 37 degrees C for 90 minutes. Two microliters of DiscoveRx reagent is then added to all cells, and they are incubated for an additional 30 - 60 minutes at room temperature. Following incubation, luminescence is measured on a ViewLux CCD-based luminometer reader using a 20 sec exposure time."}
{"compound": "COC(=O)c1ccc2nc(-c3ccc(C)cc3)c(Cc3ccc(OC)cc3C)n2c1", "max activation": "-2.45% (inactive)"}
{"compound": "Cc1cccc(N2CCN(S(=O)(=O)c3ccc4[nH]c5c(c4c3)CCCCC5)CC2)c1C", "max activation": "-5.55% (inactive)"}
{"compound": "Cc1c(NS(=O)(=O)c2cccc(C(=O)Nc3ccc(SC(F)F)cc3)c2)c(=O)n(-c2ccccc2)n1C", "max activation": "33.5% (active)"}
{"compound": "CC(C)(C)OC(=O)N1CCC(c2c(C(=O)NCc3ccccn3)cnn2-c2ccc(F)cc2)CC1", "max activation": "-0.963% (inactive)"}
{"compound": "COC(=O)c1ccc(OC(=O)c2nn(C)cc2Cl)c(OC)c1", "max activation": "1.35% (inactive)"}
{"compound": "CCCN(CCc1ccccc1)C1CCc2c(O)cccc2C1", "note": "(stereo unspecified)", "max activation": "110% (active)"}
{"compound": "O=C(O)CCC(=O)O", "max activation": "17.7% (inactive)"}
{"compound": "C[C@H](NC(=O)c1nc[nH]c1C(=O)NCC(=O)OC(C)(C)C)c1ccccc1", "max activation": "-13.3% (inactive)"}
{"compound": "Cc1cc(/C=C2/SC(=O)N(CC(=O)N3CCCC3)C2=O)ccc1N1CCOCC1", "max activation": "-0.0029% (inactive)"}
{"compound": "CC1(C)OC[C@@H](COC(=O)CCc2ccc(OC[C@@H](O)CNCCNC(=O)N3CCOCC3)cc2)O1", "max activation": "-23.2% (inactive) and -20.2% (inactive)"}
{"compound": "CCN1CCN(C(=O)N[C@@H](C(=O)N[C@@H]2C(=O)N3[C@@H]2SC(C)(C)[C@H]3C(=O)O)c2ccccc2)C(=O)C1=O", "max activation": "-1.19% (inactive)"}
{"compound": "C[C@H](NC(=O)c1nc[nH]c1C(=O)N[C@@H](C)C(=O)OC(C)(C)C)C(=O)OC(C)(C)C", "max activation": "-3.39% (inactive)"}
{"compound": "Cc1cccc(N2CCN(C(=O)CCSCc3ccccc3F)CC2)c1C", "max activation": "-6.07% (inactive)"}
{"compound": "CN(Cc1ccccc1)C(=O)c1cccc(C(=O)N(C)Cc2ccccc2)c1", "max activation": "115% (active)"}
{"compound": "COc1cccc(OC)c1OCCN1CCN(C(=O)c2ccco2)CC1", "max activation": "73.2% (active)"}
{"compound": "O=C1CCC(=O)N(O)CCCCCNC(=O)CCC(=O)N(O)CCCCCNC(=O)CCC(=O)N(O)CCCCCN1", "max activation": "65.3% (active)"}
{"compound": "Cc1ccc(Cl)cc1N1CCN(C(=O)c2cccn3c(=O)c4cc(Cl)ccc4nc23)CC1", "max activation": "1.63% (inactive)"}
{"compound": "CCCn1nc(C(=O)NNC(=O)CSCC(=O)Nc2cc(C)on2)c2ccccc2c1=O", "max activation": "-7.71% (inactive)"}
{"compound": "Cc1ccc(C)c(N2CCN(Cc3nnc(-c4ccccc4)o3)CC2)c1", "max activation": "-22.5% (inactive)"}
{"compound": "COc1ccccc1NC(=O)c1oc2ccccc2c1NC(=O)C(C)C", "max activation": "2.74% (inactive)"}
{"compound": "COc1ccc(CCNC(=O)c2cc(=O)c3c(C)cc(C)cc3o2)cc1OC", "max activation": "21.9% (inactive)"}
{"compound": "CCOC(=O)C1CCN(S(=O)(=O)c2c(C)noc2C)CC1", "max activation": "-8.75% (inactive)"}
{"compound": "CO/N=C(\\C(=O)N[C@@H]1C(=O)N2C(C(=O)O)=CCS[C@H]12)c1csc(N)n1", "max activation": "3.03% (inactive)"}
{"compound": "COC(=O)c1ccc(NC(=O)CCc2c(C)nc3c(c(C)nn3-c3ccc(C)cc3)c2C)cc1", "max activation": "4.91% (inactive)"}
{"compound": "CCOC(=O)c1c(-c2ccc(OC)cc2)oc2ccc(OCc3ccc(C(=O)OC)cc3)cc12", "max activation": "9.24% (inactive)"}
{"compound": "O=C(COC(=O)c1cc(=O)[nH]c2ccccc12)Nc1nc(-c2cccc(Br)c2)cs1", "max activation": "38.6% (active)"}
{"compound": "COc1ccc(-c2nc3c(s2)CCc2onc(-c4ccc(OC)cc4)c2-3)cc1", "max activation": "5.32% (inactive)"}
{"compound": "CS(=O)(=O)N(Cc1ccc(Cl)cc1)c1ccc(C(=O)NCCSCc2ccco2)cc1", "max activation": "0.47% (inactive)"}
{"compound": "O=C(CSc1nc(O)c(Cc2ccccc2)c(=O)[nH]1)Nc1nc2c(s1)CCCC2", "max activation": "3.59% (inactive)"}
{"compound": "O=C(CC[C@H]1O[C@@H](n2ccc(=O)[nH]c2=O)[C@H](O)[C@@H]1O)N[C@H](Cc1ccccc1)C(=O)NCCCN1CCCC1=O", "max activation": "-10.2% (inactive)"}
{"compound": "Oc1ccccc1N1CCN(c2ncnc3sc(-c4ccccc4)cc23)CC1", "max activation": "31.1% (active)"}
{"compound": "Cc1ccc(OC(=O)CSc2nnc(-c3cccs3)o2)cc1", "max activation": "7.3% (inactive)"}
{"compound": "COc1ccc(-n2c(=O)c3ccccc3n(Cc3ccccc3Cl)c2=O)cc1", "max activation": "4.01% (inactive)"}
{"compound": "Cc1cc(OCC(=O)NCC(O)c2ccccc2)c2c(C)c(C)c(=O)oc2c1", "note": "(stereo unspecified)", "max activation": "2.59% (inactive)"}
{"compound": "Cc1oc2c(F)c(F)c(F)c(F)c2c1S(=O)(=O)Nc1cccc(C(F)(F)F)c1", "max activation": "39.8% (active)"}
{"compound": "NC(=O)c1ccsc1NC(=O)COC(=O)Cc1n[nH]c(=O)c2ccccc12", "max activation": "-0.194% (inactive)"}
{"compound": "CSc1ncnc2c1ncn2CC(=O)C1CCC2C3CCC4=CC(=O)CCC4(C)C3CCC12C", "note": "(stereo unspecified)", "max activation": "53.2% (active)"}
{"compound": "COc1ccc2sc(-c3ccc(N(C)C)cc3)c(C#CCO)c2c1", "max activation": "38.4% (active)"}
{"compound": "COC(=O)c1ccc(NC(=O)CCc2c(C)nn(-c3ccc(N4CCCC4)nn3)c2C)cc1", "max activation": "-2.49% (inactive)"}
{"compound": "CCCc1ccc(-c2c(C)sc(NC(=O)c3ccnn3C)c2C#N)cc1", "max activation": "57.1% (active)"}
{"compound": "COC(=O)c1cc(NC(=O)CC2C(=O)NCCN2C(=O)c2ccc(F)cc2)cc(C(=O)OC)c1", "note": "(stereo unspecified)", "max activation": "5.37% (inactive)"}
{"compound": "COc1ccc(-n2nnc(-c3nsc(NC(=O)c4ccc(C)c(C)c4)n3)c2C)cc1Cl", "max activation": "41.8% (active)"}
{"compound": "O=C(OCc1ccccc1)c1ccc(O)cc1", "max activation": "3.77% (inactive)"}
{"compound": "COc1cc2c(cc1OC)CC(=O)N(CCCN(C)C[C@H]1Cc3cc(OC)c(OC)cc31)CC2", "max activation": "-16.3% (inactive)"}
{"compound": "O=C(CSc1ncc(S(=O)(=O)c2ccc(Br)cc2)c(=O)[nH]1)Nc1ccc2c(c1)OCCO2", "max activation": "0.197% (inactive)"}
{"compound": "CC1(C)SC2C(NC(=O)COc3ccccc3)C(=O)N2C1C(=O)O", "note": "(stereo unspecified)", "max activation": "2.21% (inactive) and 6.06% (inactive)"}
{"compound": "CCOC(=O)c1ccc(NC(=O)CCS(=O)(=O)c2ccc(C)cc2)cc1", "max activation": "4.32% (inactive)"}
{"compound": "COc1cc(CNCCSc2nnnn2C)ccc1OCc1ccc(Cl)cc1Cl", "max activation": "-19% (inactive)"}
{"compound": "COc1cc(C(=O)NCC(=O)N2CC=C(c3ccccc3)CC2)cc(OC)c1OC", "max activation": "-3.75% (inactive)"}
{"compound": "CCCCn1nc(C(=O)OCC(=O)Nc2sccc2C(N)=O)c2ccccc2c1=O", "max activation": "39.2% (active)"}
{"compound": "CCC(=O)N1CCc2cc(Br)cc(S(=O)(=O)NCc3ccc(Cl)cc3)c21", "max activation": "-15.3% (inactive)"}
{"compound": "Cc1nn2c(=O)cc(COC(=O)CNC(=O)c3ccc(F)cc3)nc2s1", "max activation": "-2.47% (inactive)"}
{"compound": "CCNS(=O)(=O)c1cc(-c2nnc(Nc3cccc(C(F)(F)F)c3)c3ccccc23)ccc1C", "max activation": "13.3% (inactive)"}
{"compound": "Cc1ccsc1C1C(C#N)=C(N)OC2=C1C(=O)CC(C)C2", "note": "(stereo unspecified)", "max activation": "1.57% (inactive)"}
{"compound": "O=C(CCCCn1c(=O)c2ccccc2n(CC(=O)Nc2cccc(C(F)(F)F)c2)c1=O)NCc1ccc2c(c1)OCO2", "max activation": "6.91% (inactive)"}
{"compound": "COC(=O)[C@@H]1CC2=CC(=O)CC[C@]2(C)[C@@]23O[C@@H]2C[C@@]2(C)[C@@H](CC[C@@]24CCC(=O)O4)[C@H]13", "max activation": "3.79% (inactive)"}
